# In PubChem BioAssay (NCATS):
# Inconclusive results are not listed. Unmarked numbers belong to inactive results. Activity calls are given as the source filed them. Calls follow the shape of the dose curve; as a rule, active = well fitted inhibition curve with a large enough effect; inconclusive = small, poorly fitted or top-dose-only effect; inactive = flat fitted curve, though single readings scatter.
# Key:
# Test in all cases: Cytotoxic Profiling of Annotated Libraries Using Quantitative High-Throughput Screening (AID 1296008); also: nearly all actives have a fitted effect of over 60% in size
# Conditions in all cases: Five cell lines viability, CellTiter-Glo ATP luminescence, 48-72 h; max response: stronger effect = lower value
# HaCat = system: HaCat
# Procedure, shortened: (§1)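 Cytotoxicity was measured as CellTiter-Glo ATP luminescence, read after 10 min at room temperature. Compound treatment of the cells lasted 48 or 72 hr at 37 degrees Celsius in a qHTS format.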
# KB-3-1 = system: KB-3-1
# Procedure, shortened: as §1
# NIH3T3 = system: NIH3T3
# Procedure, shortened: as §1
# % is scaled to controls: 0 for no effect and ±100 for the full control effect; potency is read from the fitted curve at half-maximal effect.
compound,measurement,setting,value
CCCCNc1ncc2c(-c3ccc(S(=O)(=O)N4CCOCC4)cc3)nn(C3CCC(O)CC3)c2n1 (stereo not given),Potency,HaCat,6.51 µM (active)
same,Potency,KB-3-1,11.6 µM (active)
same,Potency,NIH3T3,7.31 µM (active)
CC(C)c1ccc(-c2cc(=O)c3ccccc3o2)cc1,max response,HaCat,-4.45%
same,max response,KB-3-1,-3.41%
same,max response,NIH3T3,-24.9%
C=C1[C@H]2CC[C@H](C(=O)O)[C@@]23CC[C@H](C3)C1(C)C,max response,HaCat,-74.2%
same,outcome,KB-3-1,inactive
same,outcome,NIH3T3,inactive
CCCCOc1ccc(S(=O)(=O)n2c(C)nc3ccccc32)cc1,max response,HaCat,3.36%
same,max response,KB-3-1,-24.1%
same,max response,NIH3T3,-1.64%
Cn1c(=O)c(F)c(Nc2ccc(I)cc2F)c2c(=O)n(CC(O)CO)cnc21 (stereo not given),Potency,HaCat,6.51 µM (active)
same,max response,KB-3-1,-14.5%
same,Potency,NIH3T3,1.3 µM (active)
NC(N)=N/N=C/c1ccccc1Cl,max response,HaCat,-18.8%
same,max response,KB-3-1,-14.8%
same,max response,NIH3T3,-25.1%
CCC(=O)N1CCOc2c(cc(-c3ccc(OC)c(OC)c3)cc2OC[C@H]2CCCN(C)C2)C1,max response,HaCat,3.21%
same,max response,KB-3-1,-9.43%
same,outcome,NIH3T3,inactive
COc1nc2ccc(Br)cc2cc1[C@@H](c1ccccc1)[C@@](O)(CCN(C)C)c1cccc2ccccc12,max response,HaCat,-2.21%
same,max response,KB-3-1,-1.57%
same,Potency,NIH3T3,18.4 µM (active)
c1cc(NC2CCNCC2)nc(-c2cnc3ccccn23)c1,Potency,HaCat,3.66 µM (active)
same,Potency,KB-3-1,3.26 µM (active)
same,Potency,NIH3T3,5.8 µM (active)
C=CC(C)(C)C12CC3C(=O)N4C(CC5(C(C)(C)C=C)c6ccccc6NC45)C(=O)N3C1Nc1ccccc12 (stereo not given),Potency,HaCat,11.2 µM (active)
same,max response,KB-3-1,3.74%
same,max response,NIH3T3,1.64%
COC1CCN(C(=O)c2cc(Cc3n[nH]c(=O)c4ccccc34)ccc2F)CC1,max response,HaCat,1.07%
same,max response,KB-3-1,-17.5%
same,max response,NIH3T3,-21.2%
C=C1[C@@H](OC(C)=O)CC[C@@]2(C)[C@@H](OC(C)=O)[C@H](OC(C)=O)C3=C(C)C[C@H](OC(=O)C(C)CC)[C@@H]([C@@H](OC(C)=O)[C@H]12)C3(C)C (stereo not given in full),Potency,HaCat,1.93 µM (active)
same,Potency,KB-3-1,2.43 µM (active)
same,Potency,NIH3T3,5.44 µM (active)
C=C1C(=O)O[C@@H]2[C@H]1CCC(C)=C(CCC(=O)O)[C@@]2(C)O,max response,HaCat,2.79%
same,outcome,KB-3-1,inactive
same,max response,NIH3T3,-62.1%
O=c1cc(N2CCN(c3cccc(C(F)(F)F)c3)CC2)[nH]c(=O)n1C1CCCCC1,max response,HaCat,-21.7%
same,outcome,KB-3-1,inactive
same,max response,NIH3T3,-29.2%
NC(=O)c1ccccc1Nc1ccnc(Nc2cccc(O)c2)n1,Potency,HaCat,5.8 µM (active)
same,Potency,KB-3-1,8.2 µM (active)
same,Potency,NIH3T3,7.31 µM (active)
COc1cc2ncnc(Nc3ccc(O)c(Br)c3)c2cc1OC,Potency,HaCat,3.66 µM (active)
same,max response,KB-3-1,0.483%
same,Potency,NIH3T3,11.6 µM (active)
COc1ccc([C@H]2OC[C@H]3O[C@@H](O[C@H]4[C@@H]2NC[C@@H]4O)[C@H](O)[C@H]3O)cc1,Potency,HaCat,2.55 µM (active)
same,Potency,KB-3-1,0.904 µM (active)
same,Potency,NIH3T3,1.14 µM (active)
COc1cc(C#N)ccc1S(=O)(=O)Nc1ccc2c(c1)cc(C)c(=O)n2C,max response,HaCat,-9.16%
same,max response,KB-3-1,-22.2%
same,max response,NIH3T3,-0.625%
C/C=C(\C)C(=O)O[C@H]1C[C@](C)(O)[C@H]2CC=C(C)[C@H]2[C@@H]2OC(=O)[C@H](C)[C@H]21,max response,HaCat,2.74%
same,max response,KB-3-1,-0.753%
same,max response,NIH3T3,0.0048%
Nc1nc(OCc2cc(Br)cs2)c2[nH]cnc2n1,max response,HaCat,-1.07%
same,outcome,KB-3-1,inactive
same,max response,NIH3T3,2.13%
NS(=O)(=O)Nc1ncnc(OCCOc2ncc(Br)cn2)c1-c1ccc(Br)cc1,max response,HaCat,-23.8%
same,max response,KB-3-1,6.63%
same,max response,NIH3T3,-5.35%
Cc1cc2sc(NC(=O)Cc3ccccc3)nc2cc1Cl,max response,HaCat,-26.8%
same,max response,KB-3-1,3.53%
same,max response,NIH3T3,0.0198%
COc1ccc(Cl)c(Nc2ncnc3cc(OCC4CCN(C)CC4)c(OC)cc23)c1,Potency,HaCat,4.11 µM (active)
same,max response,KB-3-1,2.68%
same,Potency,NIH3T3,7.31 µM (active)
COc1cc(C(=O)NCC2(N(C)C)CCCC2)cc(OC)c1OCc1ccccc1,max response,HaCat,3.73%
same,max response,KB-3-1,3.26%
same,max response,NIH3T3,-9.79%
CCOc1ccc(-n2c(C(C)N(Cc3cccnc3)C(=O)Cc3ccc(F)c(C(F)(F)F)c3)nc3ncccc3c2=O)cc1 (stereo not given),max response,HaCat,-10.9%
same,outcome,KB-3-1,inactive
same,max response,NIH3T3,2.59%
